Assay results taken from PubChem BioAssay AID1159580 (chemical genetic matrix, 2015).
Several values for one entry are separate records, joined by “and”; a condition that tells them apart may be missing. Equal entries are not always repeated. The whole screen tested about 5,500 compounds, of which about 2,000 (36%) were called active. Inconclusive results (about 18%) are left out. Cut-off read from the data, not from the text of the source: active = normalized growth mostly below about 0.91 (no sharp cut-off); inconclusive = no clear call, values can overlap the other calls; inactive = mostly above about 0.92. Some of the results follow.

Assay: chemical genetic growth profiling, strain panel (AID 1159580);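 note: tested at 20 µM; growth read once vehicle control cultures reached saturation at 30 °C; 1 = growth at the plate median or of vehicle wells; lower values mean less growth of the strain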
Settings: S. cerevisiae deletion strains, growth OD

Measured: normalized growth

CC(=O)OC1CCC23C(=O)OC45CCC(C6=CC(=O)OC6)C4(C)CCC2C5CCC3(O)C1 (centres undefined)
inactive: locus YAL021C, strain ccr4, stronger effect = lower value 1 | locus YAL026C, strain drs2, stronger effect = lower value 0.979 | locus YAL030W, strain snc1, stronger effect = lower value 0.996 | locus YBL061C, strain skt5, stronger effect = lower value 0.975 | locus YBR009C, strain hhf1, stronger effect = lower value 0.998 | locus YBR021W, strain FUR4, stronger effect = lower value 1 | locus YBR023C, strain chs3, stronger effect = lower value 0.991 | locus YBR171W, strain sec66, stronger effect = lower value 0.953 | locus YBR229C, strain ROT2, stronger effect = lower value 1.01 | locus YBR231C, strain swc5, stronger effect = lower value 0.987 | locus YBR279W, strain paf1, stronger effect = lower value 1.01 | locus YCL011C, strain gbp2, stronger effect = lower value 1 | locus YCL016C, strain dcc1, stronger effect = lower value 1.04 | locus YCL029C, strain bik1, stronger effect = lower value 1.02 | locus YCL061C, strain MRC1, stronger effect = lower value 0.997 | locus YCL069W, strain vba3, stronger effect = lower value 0.979 | locus YCR088W, strain abp1, stronger effect = lower value 0.986 | locus YDL005C, strain med2, stronger effect = lower value 0.98 | locus YDL035C, strain GPR1, stronger effect = lower value 1.05 | locus YDL040C, strain nat1, stronger effect = lower value 0.99 | locus YDL074C, strain BRE1, stronger effect = lower value 1.1 | locus YDL101C, strain DUN1, stronger effect = lower value 1.01 | locus YDL185W, strain tfp1, stronger effect = lower value 0.992 | locus YDL192W, strain arf1, stronger effect = lower value 1.03 | locus YDR001C, strain nth1, stronger effect = lower value 0.991 | locus YDR069C, strain doa4, stronger effect = lower value 0.963 | locus YDR101C, strain arx1, stronger effect = lower value 1 | locus YDR137W, strain rgp1, stronger effect = lower value 1.03 | locus YDR159W, strain sac3, stronger effect = lower value 0.961 | locus YDR162C, strain NBP2, stronger effect = lower value 1.03 | locus YDR195W, strain ref2 0.943 | locus YDR297W, strain sur2, stronger effect = lower value 0.987 | locus YDR318W, strain mcm21, stronger effect = lower value 1.02 | locus YDR334W, strain swr1, stronger effect = lower value 0.959 | locus YDR335W, strain msn5, stronger effect = lower value 0.992 | locus YDR388W, stronger effect = lower value 0.998 | locus YDR392W, strain spt3, stronger effect = lower value 0.962 | locus YDR502C, strain sam2, stronger effect = lower value 1.02 | locus YEL003W, strain gim4, stronger effect = lower value 0.988 | locus YEL037C, strain rad23, stronger effect = lower value 0.97 | locus YEL061C, strain CIN8 (second series), stronger effect = lower value 0.981 | locus YER015W, strain faa2, stronger effect = lower value 0.977 | locus YER016W, strain bim1, stronger effect = lower value 0.994 | locus YER110C, stronger effect = lower value 0.997 | locus YER111C, strain swi4, stronger effect = lower value 0.95 | locus YER155C, strain BEM2 (second series), stronger effect = lower value 0.968 | locus YER155C, strain BEM2, stronger effect = lower value 1 | locus YER167W, strain BCK2, stronger effect = lower value 1.01 | locus YFR010W, strain ubp6, stronger effect = lower value 0.959 | locus YGL078C, strain dbp3, stronger effect = lower value 1 | locus YGL086W, strain mad1, stronger effect = lower value 1 | locus YGL167C, strain pmr1, stronger effect = lower value 0.978 | locus YGL173C, strain kem1, stronger effect = lower value 0.972 | locus YGL227W, strain vid30, stronger effect = lower value 0.994 | locus YGL240W, strain doc1, stronger effect = lower value 0.973 | locus YGL248W, strain PDE1, stronger effect = lower value 1.06 | locus YGL253W, strain hxk2, stronger effect = lower value 0.98 | locus YGR135W, strain pre9, stronger effect = lower value 0.997 | locus YGR252W, strain gcn5, stronger effect = lower value 1 | locus YHR013C, strain ard1, stronger effect = lower value 0.994 | locus YHR027C, strain rpn1, stronger effect = lower value 0.971 | locus YHR030C, strain SLT2, stronger effect = lower value 1.02 and 0.956 | locus YHR079C, strain IRE1 (second series), stronger effect = lower value 0.994 | locus YHR079C, strain IRE1, stronger effect = lower value 0.984 | locus YHR094C, strain hxt1, stronger effect = lower value 1 | locus YHR129C, strain ARP1, stronger effect = lower value 1.02 | locus YHR142W, strain chs7, stronger effect = lower value 1.02 | locus YHR200W, strain rpn10, stronger effect = lower value 1.01 | locus YIL066C, strain RNR3, stronger effect = lower value 1.03 | locus YIL073C, strain SPO22, stronger effect = lower value 1.11 | locus YIL125W, strain kgd1, stronger effect = lower value 1.02 | locus YIR030C, strain dcg1, stronger effect = lower value 1 | locus YJL092W, strain hpr5, stronger effect = lower value 0.971 | locus YJL095W, strain BCK1 (second series), stronger effect = lower value 0.96 | locus YJL095W, strain BCK1, stronger effect = lower value 1.08 and 0.965 | locus YJL115W, strain asf1, stronger effect = lower value 0.979 | locus YJL129C, strain trk1, stronger effect = lower value 0.973 | locus YJL134W, strain LCB3, stronger effect = lower value 1.01 | locus YJL154C, strain vps35, stronger effect = lower value 0.988 | locus YJL164C, strain tpk1, stronger effect = lower value 1.04 | locus YJL166W, strain qcr8, stronger effect = lower value 0.977 | locus YJL168C, strain set2, stronger effect = lower value 1.01 | locus YJL187C, strain SWE1 (second series), stronger effect = lower value 1.02 | locus YJR043C, strain POL32, stronger effect = lower value 1.05 | locus YJR066W, strain TOR1, stronger effect = lower value 0.883 | locus YKL009W, strain mrt4, stronger effect = lower value 1.02 | locus YKL068W, stronger effect = lower value 1.01 | locus YKL085W, strain MDH1 (second series), stronger effect = lower value 1 | locus YKL085W, strain MDH1, stronger effect = lower value 1 | locus YKL160W, strain elf1, stronger effect = lower value 1.06 | locus YKR001C, strain vps1, stronger effect = lower value 1.02 | locus YKR026C, strain gcn3, stronger effect = lower value 0.976 | locus YKR091W, strain srl3, stronger effect = lower value 0.994 | locus YLL001W, strain dnm1, stronger effect = lower value 1.01 | locus YLL026W, stronger effect = lower value 0.996 | locus YLL041C, strain sdh2, stronger effect = lower value 0.966 | locus YLR027C, strain aat2, stronger effect = lower value 0.988 | locus YLR039C, strain RIC1, stronger effect = lower value 1.23 | locus YLR058C, strain SHM2, stronger effect = lower value 1.02 | locus YLR102C, strain apc9, stronger effect = lower value 0.994 | locus YLR113W, strain HOG1, stronger effect = lower value 1.01 | locus YLR221C, strain rsa3, stronger effect = lower value 0.981 | locus YLR258W, strain gsy2, stronger effect = lower value 1 | locus YLR262C, strain YPT6 (second series), stronger effect = lower value 1.01 | locus YLR268W, strain sec22, stronger effect = lower value 1.02 | locus YLR320W, strain mms22, stronger effect = lower value 0.988 | locus YLR342W, strain FKS1 (second series), stronger effect = lower value 1.06 | locus YLR342W, strain FKS1, stronger effect = lower value 0.995 | locus YLR357W, strain rsc2, stronger effect = lower value 0.973 | locus YLR370C, strain arc18, stronger effect = lower value 0.986 | locus YLR371W, strain rom2, stronger effect = lower value 1.02 | locus YLR384C, strain iki3, stronger effect = lower value 0.997 | locus YLR418C, strain cdc73, stronger effect = lower value 1.06 | locus YML016C, strain PPZ1, stronger effect = lower value 1.01 | locus YML032C, strain rad52, stronger effect = lower value 1.01 | locus YML120C, strain ndi1, stronger effect = lower value 1.01 | locus YML124C, strain tub3, stronger effect = lower value 1.01 | locus YMR058W, strain fet3, stronger effect = lower value 0.988 | locus YMR078C, strain ctf18, stronger effect = lower value 1.01 | locus YMR125W, strain sto1, stronger effect = lower value 0.992 | locus YMR129W, stronger effect = lower value 0.986 | locus YMR205C, strain PFK2, stronger effect = lower value 1.01 | locus YMR223W, strain ubp8, stronger effect = lower value 1 | locus YMR231W, strain pep5, stronger effect = lower value 0.97 | locus YMR263W, strain SAP30, stronger effect = lower value 1.01 | locus YMR307W, strain GAS1, stronger effect = lower value 1.16 | locus YNL067W, strain RPL9B, stronger effect = lower value 0.999 | locus YNL071W, strain lat1, stronger effect = lower value 0.994 | locus YNL183C, strain NPR1, stronger effect = lower value 0.922 | locus YNL209W, strain ssb2, stronger effect = lower value 0.996 | locus YNL233W, strain BNI4, stronger effect = lower value 1.05 | locus YNL248C, strain rpa49, stronger effect = lower value 0.989 | locus YNL250W, strain rad50, stronger effect = lower value 1.03 | locus YNL271C, strain bni1, stronger effect = lower value 1.02 | locus YNL298W, strain CLA4, stronger effect = lower value 1.01 | locus YNL307C, strain MCK1, stronger effect = lower value 1.02 | locus YNL322C, strain KRE1 (second series), stronger effect = lower value 0.987 | locus YNR049C, strain mso1, stronger effect = lower value 0.967 | locus YNR052C, strain pop2, stronger effect = lower value 0.996 | locus YOL006C, strain TOP1, stronger effect = lower value 1.28 | locus YOL012C, strain htz1 0.952 | locus YOL147C, strain pex11, stronger effect = lower value 1.02 | locus YOR001W, strain rrp6, stronger effect = lower value 0.929 | locus YOR061W, strain CKA2, stronger effect = lower value 1.02 | locus YOR069W, strain VPS5, stronger effect = lower value 1 | locus YOR070C, strain gyp1, stronger effect = lower value 0.982 | locus YOR080W, strain dia2, stronger effect = lower value 0.98 | locus YOR083W, strain WHI5, stronger effect = lower value 1.06 | locus YOR106W, strain vam3, stronger effect = lower value 1.05 | locus YOR136W, strain idh2, stronger effect = lower value 0.997 | locus YOR144C, strain elg1, stronger effect = lower value 1 | locus YOR184W, strain ser1, stronger effect = lower value 1.02 | locus YOR231W, strain MKK1, stronger effect = lower value 0.976 | locus YOR265W, strain rbl2, stronger effect = lower value 0.996 | locus YOR270C, strain vph1, stronger effect = lower value 1 | locus YOR290C, strain snf2, stronger effect = lower value 1.02 | locus YOR316C, strain cot1, stronger effect = lower value 1.02 | locus YPL051W, strain arl3, stronger effect = lower value 0.967 | locus YPL055C, strain LGE1, stronger effect = lower value 1.09 | locus YPL078C, strain atp4, stronger effect = lower value 1.06 | locus YPL106C, strain sse1, stronger effect = lower value 1 | locus YPL240C, strain hsp82, stronger effect = lower value 0.979 | locus YPL241C, strain CIN2, stronger effect = lower value 1.02 | locus YPL256C, strain CLN2, stronger effect = lower value 0.975 | locus YPR119W, strain clb2, stronger effect = lower value 0.999 | locus YPR141C, strain kar3, stronger effect = lower value 0.997 | locus YPR163C, strain tif3, stronger effect = lower value 1.01 | locus YPR167C, strain met16, stronger effect = lower value 1.02 | strain wtn01, stronger effect = lower value 1
